Sampled rows, rich in hits. Any-hit rate of the full collection: about 19%.
Cycloheximide cs: Cycloheximide Counterscreen for Small Molecule Inhibitors of Shiga Toxin; 300,000 compounds, 12% hits; max response, %; AID 2314, 2010; cell reporter, cycloheximide protein synthesis inhibition counterscreen; in the data active = max response mostly above about 13%, no sharp cut-off; inactive = mostly below about 14%; note: read at 38.3 µM for the half of the compounds with a filed dose; 0% is about no effect
Pf growth 96h: Primary qHTS for delayed death inhibitors of the malarial parasite plastid, 96 hour incubation. P. falciparum luciferase reporter growth, 96 h. Potency, µM (top dose mostly 28.7 µM), for inactives: at the highest dose activity change, negative = inhibition, most hits filed as inhibitors. 320,000 compounds, 6.9% hits. AID 504834, 2011; note: potency is the fitted concentration of half-maximal effect; % is set by controls: 0 for no effect and ±100 for the full control effect
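Cell-based qHTS: luciferase-tagged P. falciparum in erythrocytes (2% hematocrit, 0.05% parasitemia final) incubated with compounds for 96 hours, 37 C, 5% CO2; luciferase detection reagent then added and luminescence measured.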
Shiga toxin inh: A qHTS for Small Molecule Inhibitors of Shiga Toxin. inhibition, % at 38.7 µM. Vero cells, Shiga toxin protein synthesis inhibition reporter. 290,000 compounds, 9.2% hits. AID 2315, 2010; in the data active = inhibition mostly above about 28%, no sharp cut-off; inactive = mostly below about 43%; note: 0% is about no effect
LASV entry inh: qHTS for Inhibitors of binding or entry into cells for Lassa Virus | AID 540256, 2011 | Potency, µM (highest dose often 37.9 µM), for inactives: at the highest dose activity change, negative = inhibition, most hits filed as inhibitors | 300,000 compounds, 1.2% hits | Lassa virus pseudotype entry inhibition, cell reporter; calls by dose curve; tested in HEK293 cells; note: potency is the fitted concentration of half-maximal effect; % is set by controls: 0 for no effect and ±100 for the full control effect; nearly all actives have a fitted effect of over 50% in size
Marburg entry inh: qHTS for inhibitors of binding or entry into cells for Marburg Virus; Marburg virus pseudotyped entry inhibition, cell reporter; Potency, µM (series often up to 37.8 µM), without a hit: at the top dose activity change, negative = inhibition, most hits filed as inhibitors; 300,000 compounds, 1.8% hits; calls by dose curve; tested in HEK293 cells; note: potency is the fitted concentration of half-maximal effect; % is set by controls: 0 for no effect and ±100 for the full control effect
Pf growth 48h: Primary qHTS for delayed death inhibitors of the malarial parasite plastid, 48 hour incubation. Potency, µM (top dose mostly 28.7 µM), for inactives: at the highest dose activity change, negative = inhibition, hits mostly inhibitors. AID 504832, 2011. 310,000 compounds, 5.9% hits. P. falciparum luciferase growth in erythrocytes, 48 h; note: potency is the fitted concentration of half-maximal effect; % is set by controls: 0 for no effect and ±100 for the full control effect
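Compounds are pin-transferred into medium, infected erythrocytes (2% hematocrit, 0.1% parasitemia final) are added, and plates sit one parasite generation at 37 C in 5% CO2. Detection reagent is then added and luminescence measured.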
* = called active by the depositor; ? = inconclusive; / = no result given; + = active, no number; [ ] = another dose, or the depositor's remark. Unless noted, calls come from the whole dose curve; as a rule, active = well fitted inhibition curve with a large enough effect; inconclusive = small, poorly fitted or top-dose-only effect, or another doubt; inactive = no such curve, though single readings can be large or run the other way.

SMILES | Cycloheximide cs | Pf growth 96h | Shiga toxin inh | LASV entry inh | Marburg entry inh | Pf growth 48h
CCc1cc(C(=O)N=Nc2c(O)[nH]c3c(Br)cc(Br)cc23)c2ccccc2n1 | -1.5 | 4.65µM* | -12.7 | 1.8% | -27.9%[46.1 µM] | -24.1%
CCN(CC)c1ccc(Nc2nc(Cl)ncc2Br)cc1 | -1.8 | 32.5% | 25.6 | -11.1%[46.1 µM] | ? | -16.3%
O=C(N/N=C/c1ccc(OCC(=O)N2CCCCC2)cc1)c1ccccc1 | 30.2* | ? | 40.2 | 1.6% | 4.4% | ?
CC(=O)c1ccc(NC(=O)c2cnsn2)cc1 | 31.4* | ? | 81.6* | ? | -28.0%[46.1 µM] | 114.5%
Cc1ccc(OCCn2c(NC(=O)c3ccco3)nc3ccccc32)cc1 | -2.9 | ? | -4.9 | -4.1% | ? | 2.94µM*
N/C(=N\c1nc2ccccc2o1)NC(=O)c1ccc(Cl)cc1 | 2.5 | -5.5% | 31.3 | 12.5% | ? | 12.3%
CN(C)Cc1c(O)ccc2cc(-c3nc4ccccc4n3C)c(=O)oc12 | 20.1* | -26.3% | 33.0 | ? | ? | -5.4%
CC1CCN(S(=O)(=O)c2ccc3c(c2)c(=O)c(C(=O)NCc2ccco2)cn3C)CC1 | -0.9 | 14.7µM* | -4.4 | -6.8% | 22.5% | ?
Cc1cc(NC(=O)Nc2nnc(N3CCCCCC3)s2)ccc1Br | / | / | / | 13.4%[46.1 µM] | ? | /
CC(=O)c1cccc(NC(=O)c2ccccc2N(C)S(=O)(=O)c2ccc(C)cc2)c1 | 0.6 | 13.1µM* | -16.5 | ? | 2.6% | ?
CCN1c2ccccc2-c2nc3ccccc3n2C1c1ccco1 (stereo not given) | -4.1 | 4.65µM* | -3.5 | 0.4% | -13.1% | 11.7µM*
COc1cc(C(C(=O)NC2CCCCC2)N(Cc2cccs2)C(=O)Cc2c[nH]c3ccccc23)cc(OC)c1OC (stereo not given) | 0.5 | 8.28µM* | -3.7 | -17.2% | -32.5% | 9.28µM*
O=C1C(Cl)=C(N2CCOCC2)C(=O)N1c1cccc(Cl)c1 | -0.3 | -5.7% | 13.6 | 0.9% | -22.4% | ?
Cn1nnnc1SCc1cn2cccnc2n1 | 8.8 | ? | 10.7 | 17.8% | 20.7% | 12.2%
O=C(NCC(c1ccco1)N1CCCC1)c1ccc(Cl)c(S(=O)(=O)N2CCc3ccccc32)c1 (stereo not given) | / | ? | / | ? | 11.2µM* | 5.86µM*
Cc1ccc(N(C(C)C(=O)Nc2c(C)n(C)n(-c3ccccc3)c2=O)S(C)(=O)=O)cc1C (stereo not given) | -3.1 | ? | 50.1 | -6.6% | 7.8%[46.1 µM] | 10.4%
COc1c(C)cc(C(=O)C2CCCN(C(=O)c3cc4nc(C)cc(C)n4n3)C2)cc1C (stereo not given) | 7.3 | ? | 24.9* | / | / | ?
CCS(=O)(=O)c1ccc2oc(Nc3ccccc3Cl)nc2c1 | 44.6* | 299.5% | 79.8* | ? | ? | 207.6%
O=C(c1n[nH]c2ccccc12)N1CCOCC1 | -2.8 | 14.7µM* | -6.0 | / | / | 8.9%
COc1cc(/C=C(\C#N)C(=O)Nc2nnc(C(F)(F)F)s2)ccc1OCc1ccc(C(F)(F)F)cc1C(F)(F)F | -3.8 | / | 12.7 | 14.6µM* | -19.5% | /
COc1ccc(Cl)cc1N(C)C(=O)CCc1nc(-c2ccc(C)cc2)no1 | -2.5 | 116.9% | 21.8 | -19.4% | -9.0% | ?
CC(C)CC(=O)N1CCN(Cc2ccc3ccccc3c2)CC1 | -3.2 | 36.3% | / | / | / | 51.3%
CCOC(=O)c1ccc(S(=O)(=O)N2CCC(C(=O)Nc3nnc(C)o3)CC2)cc1 | / | -21.4% | / | 1.0% | 13.7% | ?
O=C(Nc1cccc2cccnc12)c1ccc(Br)cc1 | 31.2* | / | 43.8 | / | / | /
Cc1ccc(-n2c(NN)nc3ccccc3c2=O)c(C)c1 | -6.1 | 9.28µM* | -7.7 | 5.0% | ? | ?
SMILES | Cycloheximide cs | Pf growth 96h | Shiga toxin inh | LASV entry inh | Marburg entry inh | Pf growth 48h
Cn1c(SCC(=O)N2CCc3ccccc32)nc2cccnc21 | 0.9 | ? | -0.9 | 12.5% | -21.6% | -11.3%
O=C(CN(c1ccccc1F)S(=O)(=O)c1ccccc1)NC1CCCCCC1 | -1.0 | / | -9.2 | -12.8% | -14.4% | -13.5%
O=C(COc1ncnc2sccc12)N1CCN(c2ccccc2)CC1 | -2.1 | 18.6% | 24.8 | / | / | -5.3%
Fc1ccc(-c2cnc[nH]2)cc1 | 22.7* | / | 35.0 | ? | ? | 44.9%
COc1cc(C(=O)Nc2cc(C)ccn2)ccc1OCC(=O)N1CCOCC1 | 41.6* | 63.5% | 50.9* | -7.8% | ? | 46.6%
COc1ccccc1C(=O)Nc1nc2ccc(S(C)(=O)=O)cc2s1 | 17.2* | 10.2% | + | 39.1%[14.3 µM] | -24.1% | 79.8%
Cc1ccc2cc(CCNC(=O)c3ccc(S(=O)(=O)N4CCCCC4)cc3)c(=O)[nH]c2c1 | 5.9 | ? | 15.9 | ? | ? | ?
Cc1cc(SCn2nnc3ccccc3c2=O)nc2ccccc12 | -2.0 | 0.0% | -7.4 | -10.7% | -6.1% | 45.5%
COc1ccccc1N1CCN(C(=S)Nc2cccc(C)c2)CC1 | 32.5* | 7.0% | 52.4 | ? | ? | 0.0%
COc1cc(/C=N/NC(=O)Nc2cccc3nsnc23)cc(OC)c1OC | -2.3 | 312.0% | 16.9 | -23.8% | -3.3% | ?
Cc1nn(C)cc1CNC(=O)c1ccc(Br)o1 | 4.3 | / | -7.0 | 4.3% | -0.4% | 39.9%
CCC(=O)Nc1ccc(C(=O)N/N=C/c2ccccc2[N+](=O)[O-])cc1 | 5.6 | 126.3% | 11.9 | ? | 13.9% | 12.4%
CCCOc1ccc(C2NC(=S)NC(C)=C2C(=O)c2ccccc2)cc1OC (stereo not given) | -2.3 | ? | -11.6 | -4.2% | 14.6µM* | ?
Cc1cc(CNC(=O)COc2cc(F)ccc2[N+](=O)[O-])c2ccccc2n1 | 17.3 | ? | -19.1 | ? | ? | 18.0%
O=C(NCCc1ccccc1)c1cc(Nc2ccccc2)nc2ccccc12 | / | / | / | -19.3%[46.1 µM] | / | /
Cc1ccc(N=Cc2sc(O)c3ccccc23)c(C)c1 | 34.2* | 24.1% | 79.6* | 13.1% | ? | 7.8%
O=C(O)c1ccc(-c2nc(-c3ccccc3)c(-c3ccccc3)[nH]2)cc1 | 2.5 | ? | -3.2 | ? | 13.6% | -11.7%
O=C(N/N=C/c1ccc(Cl)cc1)c1sccc1OCc1ccc(F)cc1 | 26.6* | 9.28µM* | -1.8 | ? | ? | ?
O=C(CCCCCN1C(=O)c2ccccc2C1=O)Nc1ccc2c(c1)OCCO2 | 18.4 | / | 46.7 | ? | 12.9% | -15.6%
Cc1ccc(NC(=O)CSc2n[nH]c(-c3ccncc3)n2)cc1C | 4.6 | -22.6% | 46.4 | 22.9% | -12.1% | 11.7µM*
